# Measurements reported in ChEMBL document CHEMBL1961873, “Compounds: GSK PKIS; Assays: Nanosyn kinase panel” (2012).
# Tests used:
# [1] = target: Tyrosine-protein kinase CSK (Homo sapiens) (UniProt P41240); details: at 1 µM;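 note: each value is an averaged inhibition reading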
# [2] = target: T1, Discoidin domain-containing receptor 2 (Homo sapiens) (UniProt Q16832); details: at 0.1 µM
# T1 sequence (whole entry): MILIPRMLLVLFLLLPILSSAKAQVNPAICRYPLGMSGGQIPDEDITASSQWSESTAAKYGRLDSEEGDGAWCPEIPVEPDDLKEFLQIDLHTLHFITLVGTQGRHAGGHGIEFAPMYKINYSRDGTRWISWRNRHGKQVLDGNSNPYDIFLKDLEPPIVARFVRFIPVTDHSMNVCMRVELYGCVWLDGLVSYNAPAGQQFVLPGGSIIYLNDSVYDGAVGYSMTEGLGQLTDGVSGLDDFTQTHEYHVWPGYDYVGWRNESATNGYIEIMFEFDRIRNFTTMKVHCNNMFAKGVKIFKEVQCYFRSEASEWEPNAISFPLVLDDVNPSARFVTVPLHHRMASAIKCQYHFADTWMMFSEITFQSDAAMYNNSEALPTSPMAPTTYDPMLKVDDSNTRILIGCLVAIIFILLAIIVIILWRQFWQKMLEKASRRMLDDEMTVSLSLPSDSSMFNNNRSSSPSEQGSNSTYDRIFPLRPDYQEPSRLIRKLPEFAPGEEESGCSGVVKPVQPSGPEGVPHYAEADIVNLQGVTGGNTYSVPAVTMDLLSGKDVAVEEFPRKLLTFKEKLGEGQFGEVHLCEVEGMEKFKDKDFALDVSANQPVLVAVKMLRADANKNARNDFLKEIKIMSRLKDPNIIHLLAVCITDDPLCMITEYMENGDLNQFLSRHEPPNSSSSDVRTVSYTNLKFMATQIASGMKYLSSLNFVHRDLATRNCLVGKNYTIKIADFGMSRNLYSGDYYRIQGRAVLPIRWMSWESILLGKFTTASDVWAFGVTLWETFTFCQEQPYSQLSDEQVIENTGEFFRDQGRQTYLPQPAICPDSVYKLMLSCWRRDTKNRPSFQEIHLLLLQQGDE
# [3] = target: T1, Discoidin domain-containing receptor 2 (Homo sapiens); details: at 1 µM
# [4] = target: Epidermal growth factor receptor (Homo sapiens) (UniProt P00533); details: at 0.1 µM
# [5] = target: Epidermal growth factor receptor (Homo sapiens) (UniProt P00533); details: at 1 µM
# [6] = system: Epidermal growth factor receptor (Homo sapiens), P00533 [L858R]; details: at 0.1 µM
# [7] = system: Epidermal growth factor receptor (Homo sapiens), P00533 [L858R]; details: at 1 µM
# [8] = system: Epidermal growth factor receptor (Homo sapiens), P00533 [L861Q]; details: at 0.1 µM
# [9] = system: Epidermal growth factor receptor (Homo sapiens), P00533 [L861Q]; details: at 1 µM
# [10] = system: Epidermal growth factor receptor (Homo sapiens), P00533 [T790M]; details: at 0.1 µM
# [11] = system: Epidermal growth factor receptor (Homo sapiens), P00533 [T790M]; details: at 1 µM
# [12] = system: Epidermal growth factor receptor (Homo sapiens), P00533 [L858R,T790M]; details: at 0.1 µM
# [13] = system: Epidermal growth factor receptor (Homo sapiens), P00533 [L858R,T790M]; details: at 1 µM
# [14] = target: Ephrin type-A receptor 2 (Homo sapiens) (UniProt P29317); details: at 0.1 µM
# [15] = target: Ephrin type-A receptor 2 (Homo sapiens) (UniProt P29317); details: at 1 µM
# [16] = target: T2, Ephrin type-A receptor 3 (Homo sapiens) (UniProt P29320); details: at 0.1 µM
# T2 sequence (whole entry): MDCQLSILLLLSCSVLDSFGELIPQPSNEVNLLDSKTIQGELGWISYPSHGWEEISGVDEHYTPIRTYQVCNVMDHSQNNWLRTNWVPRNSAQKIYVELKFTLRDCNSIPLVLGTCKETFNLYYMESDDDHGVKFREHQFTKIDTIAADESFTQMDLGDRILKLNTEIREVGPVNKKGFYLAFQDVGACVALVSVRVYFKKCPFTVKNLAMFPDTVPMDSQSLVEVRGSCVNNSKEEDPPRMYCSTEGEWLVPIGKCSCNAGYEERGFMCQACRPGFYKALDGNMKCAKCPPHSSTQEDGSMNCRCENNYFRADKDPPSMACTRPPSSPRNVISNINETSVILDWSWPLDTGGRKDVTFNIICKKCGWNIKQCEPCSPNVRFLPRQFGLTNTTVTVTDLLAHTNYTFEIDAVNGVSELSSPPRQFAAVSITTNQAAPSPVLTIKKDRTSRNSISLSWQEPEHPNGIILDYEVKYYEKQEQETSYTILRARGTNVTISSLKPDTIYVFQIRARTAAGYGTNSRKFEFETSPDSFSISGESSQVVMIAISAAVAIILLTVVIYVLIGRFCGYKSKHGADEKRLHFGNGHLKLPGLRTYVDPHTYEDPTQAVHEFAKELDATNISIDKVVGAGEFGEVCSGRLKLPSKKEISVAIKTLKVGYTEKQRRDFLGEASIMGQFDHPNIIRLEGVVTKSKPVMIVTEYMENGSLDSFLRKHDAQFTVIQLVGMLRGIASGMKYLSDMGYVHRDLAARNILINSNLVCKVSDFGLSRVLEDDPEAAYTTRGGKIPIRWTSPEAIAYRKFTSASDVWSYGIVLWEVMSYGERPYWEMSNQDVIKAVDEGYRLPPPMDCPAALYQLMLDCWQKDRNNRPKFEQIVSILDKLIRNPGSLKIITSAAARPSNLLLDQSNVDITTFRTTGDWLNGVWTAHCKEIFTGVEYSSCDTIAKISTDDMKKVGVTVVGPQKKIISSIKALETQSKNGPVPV
# [17] = target: T2, Ephrin type-A receptor 3 (Homo sapiens); details: at 1 µM
# [18] = target: Ephrin type-A receptor 4 (Homo sapiens) (UniProt P54764); details: at 0.1 µM
# [19] = target: Ephrin type-A receptor 4 (Homo sapiens) (UniProt P54764); details: at 1 µM
# [20] = target: T3, Ephrin type-B receptor 2 (Homo sapiens) (UniProt P29323); details: at 0.1 µM;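 note: reported as mean inhibition of EPHB2, from the GSK PKIS dataset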
# T3 sequence (whole entry): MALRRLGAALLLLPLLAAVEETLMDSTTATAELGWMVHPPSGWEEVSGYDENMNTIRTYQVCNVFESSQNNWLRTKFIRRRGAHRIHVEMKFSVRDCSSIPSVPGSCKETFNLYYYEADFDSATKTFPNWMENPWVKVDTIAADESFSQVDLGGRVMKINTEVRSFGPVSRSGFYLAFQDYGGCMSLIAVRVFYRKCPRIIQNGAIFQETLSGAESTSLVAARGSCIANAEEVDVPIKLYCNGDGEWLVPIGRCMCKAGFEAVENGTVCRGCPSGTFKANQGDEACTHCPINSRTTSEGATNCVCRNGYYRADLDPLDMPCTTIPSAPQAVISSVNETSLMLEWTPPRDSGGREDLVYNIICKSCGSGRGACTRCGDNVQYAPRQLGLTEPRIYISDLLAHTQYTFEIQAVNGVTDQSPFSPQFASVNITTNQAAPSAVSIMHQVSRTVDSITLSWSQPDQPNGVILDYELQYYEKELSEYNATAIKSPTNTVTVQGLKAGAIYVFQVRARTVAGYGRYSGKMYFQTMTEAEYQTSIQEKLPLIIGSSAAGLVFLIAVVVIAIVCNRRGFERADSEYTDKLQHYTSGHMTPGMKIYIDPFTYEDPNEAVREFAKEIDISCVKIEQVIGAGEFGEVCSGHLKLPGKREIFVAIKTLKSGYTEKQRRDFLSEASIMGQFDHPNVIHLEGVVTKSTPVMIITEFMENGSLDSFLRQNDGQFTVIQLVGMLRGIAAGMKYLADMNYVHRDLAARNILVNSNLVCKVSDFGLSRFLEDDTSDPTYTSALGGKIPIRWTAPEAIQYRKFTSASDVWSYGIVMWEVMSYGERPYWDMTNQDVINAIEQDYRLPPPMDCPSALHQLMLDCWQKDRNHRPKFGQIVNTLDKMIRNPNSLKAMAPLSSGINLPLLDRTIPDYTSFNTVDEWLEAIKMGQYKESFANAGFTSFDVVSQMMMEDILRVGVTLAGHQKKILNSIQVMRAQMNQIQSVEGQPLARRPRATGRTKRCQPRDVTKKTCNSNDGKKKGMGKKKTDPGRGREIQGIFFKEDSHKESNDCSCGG
# Sequence of Ephrin type-A receptor 4 (Homo sapiens) (P54764 whole entry): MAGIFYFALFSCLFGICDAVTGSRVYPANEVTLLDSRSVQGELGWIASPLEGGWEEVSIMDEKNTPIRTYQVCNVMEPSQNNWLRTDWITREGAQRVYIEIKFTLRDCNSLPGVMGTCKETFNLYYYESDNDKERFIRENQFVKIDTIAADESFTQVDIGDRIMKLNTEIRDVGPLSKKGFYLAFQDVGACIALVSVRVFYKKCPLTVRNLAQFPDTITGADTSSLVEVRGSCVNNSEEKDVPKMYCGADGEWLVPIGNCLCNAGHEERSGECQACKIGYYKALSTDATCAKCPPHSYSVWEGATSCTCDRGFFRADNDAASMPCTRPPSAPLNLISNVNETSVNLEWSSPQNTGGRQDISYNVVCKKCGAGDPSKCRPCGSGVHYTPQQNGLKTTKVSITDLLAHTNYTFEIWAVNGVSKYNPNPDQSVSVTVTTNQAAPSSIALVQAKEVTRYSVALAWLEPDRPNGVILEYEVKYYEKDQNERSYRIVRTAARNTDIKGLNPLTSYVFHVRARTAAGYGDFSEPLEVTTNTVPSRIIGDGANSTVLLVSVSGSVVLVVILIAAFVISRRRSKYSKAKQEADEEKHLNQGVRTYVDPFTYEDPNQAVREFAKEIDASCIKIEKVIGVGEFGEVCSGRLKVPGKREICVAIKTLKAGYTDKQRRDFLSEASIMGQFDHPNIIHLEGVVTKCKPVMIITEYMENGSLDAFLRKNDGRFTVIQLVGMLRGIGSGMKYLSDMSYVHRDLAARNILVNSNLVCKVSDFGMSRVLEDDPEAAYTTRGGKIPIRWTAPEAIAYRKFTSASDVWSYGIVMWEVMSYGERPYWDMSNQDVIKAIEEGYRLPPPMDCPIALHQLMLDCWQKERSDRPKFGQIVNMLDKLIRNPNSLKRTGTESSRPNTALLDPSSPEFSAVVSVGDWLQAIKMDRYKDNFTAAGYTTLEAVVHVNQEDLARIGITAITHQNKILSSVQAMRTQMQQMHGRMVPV
# Sequence of Epidermal growth factor receptor (Homo sapiens), P00533 [L861Q] (P00533 whole entry L861Q): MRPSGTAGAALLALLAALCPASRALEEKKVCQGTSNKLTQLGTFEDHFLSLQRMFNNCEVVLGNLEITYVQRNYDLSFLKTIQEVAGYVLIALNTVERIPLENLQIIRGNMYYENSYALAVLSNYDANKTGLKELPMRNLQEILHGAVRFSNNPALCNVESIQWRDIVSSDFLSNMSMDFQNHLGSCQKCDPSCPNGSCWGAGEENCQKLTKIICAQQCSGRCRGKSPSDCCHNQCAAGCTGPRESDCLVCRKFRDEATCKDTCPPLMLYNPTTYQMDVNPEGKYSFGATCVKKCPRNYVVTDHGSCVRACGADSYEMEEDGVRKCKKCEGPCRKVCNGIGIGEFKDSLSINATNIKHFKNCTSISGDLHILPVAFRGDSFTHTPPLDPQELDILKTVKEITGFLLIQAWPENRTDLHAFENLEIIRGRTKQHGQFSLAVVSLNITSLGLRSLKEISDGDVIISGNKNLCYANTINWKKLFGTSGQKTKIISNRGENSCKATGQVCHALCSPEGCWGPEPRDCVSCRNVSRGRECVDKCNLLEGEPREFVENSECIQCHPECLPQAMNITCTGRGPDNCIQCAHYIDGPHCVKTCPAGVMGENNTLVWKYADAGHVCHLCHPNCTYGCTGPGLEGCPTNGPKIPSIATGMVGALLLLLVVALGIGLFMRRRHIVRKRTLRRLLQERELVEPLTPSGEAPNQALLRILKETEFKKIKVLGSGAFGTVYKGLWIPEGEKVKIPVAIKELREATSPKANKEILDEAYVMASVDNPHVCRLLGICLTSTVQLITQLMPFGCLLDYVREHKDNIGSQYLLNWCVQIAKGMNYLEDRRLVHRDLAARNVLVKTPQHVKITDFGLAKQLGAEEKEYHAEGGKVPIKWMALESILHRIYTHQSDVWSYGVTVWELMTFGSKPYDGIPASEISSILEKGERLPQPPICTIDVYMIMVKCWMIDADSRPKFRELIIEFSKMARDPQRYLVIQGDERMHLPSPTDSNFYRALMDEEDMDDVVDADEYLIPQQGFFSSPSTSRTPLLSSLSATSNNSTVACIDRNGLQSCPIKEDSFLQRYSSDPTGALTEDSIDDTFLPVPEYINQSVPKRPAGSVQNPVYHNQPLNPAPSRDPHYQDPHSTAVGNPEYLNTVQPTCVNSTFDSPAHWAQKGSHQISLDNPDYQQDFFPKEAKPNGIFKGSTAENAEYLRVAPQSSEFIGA
# Sequence of Epidermal growth factor receptor (Homo sapiens), P00533 [L858R,T790M] (P00533 whole entry T790M/L858R, looked up): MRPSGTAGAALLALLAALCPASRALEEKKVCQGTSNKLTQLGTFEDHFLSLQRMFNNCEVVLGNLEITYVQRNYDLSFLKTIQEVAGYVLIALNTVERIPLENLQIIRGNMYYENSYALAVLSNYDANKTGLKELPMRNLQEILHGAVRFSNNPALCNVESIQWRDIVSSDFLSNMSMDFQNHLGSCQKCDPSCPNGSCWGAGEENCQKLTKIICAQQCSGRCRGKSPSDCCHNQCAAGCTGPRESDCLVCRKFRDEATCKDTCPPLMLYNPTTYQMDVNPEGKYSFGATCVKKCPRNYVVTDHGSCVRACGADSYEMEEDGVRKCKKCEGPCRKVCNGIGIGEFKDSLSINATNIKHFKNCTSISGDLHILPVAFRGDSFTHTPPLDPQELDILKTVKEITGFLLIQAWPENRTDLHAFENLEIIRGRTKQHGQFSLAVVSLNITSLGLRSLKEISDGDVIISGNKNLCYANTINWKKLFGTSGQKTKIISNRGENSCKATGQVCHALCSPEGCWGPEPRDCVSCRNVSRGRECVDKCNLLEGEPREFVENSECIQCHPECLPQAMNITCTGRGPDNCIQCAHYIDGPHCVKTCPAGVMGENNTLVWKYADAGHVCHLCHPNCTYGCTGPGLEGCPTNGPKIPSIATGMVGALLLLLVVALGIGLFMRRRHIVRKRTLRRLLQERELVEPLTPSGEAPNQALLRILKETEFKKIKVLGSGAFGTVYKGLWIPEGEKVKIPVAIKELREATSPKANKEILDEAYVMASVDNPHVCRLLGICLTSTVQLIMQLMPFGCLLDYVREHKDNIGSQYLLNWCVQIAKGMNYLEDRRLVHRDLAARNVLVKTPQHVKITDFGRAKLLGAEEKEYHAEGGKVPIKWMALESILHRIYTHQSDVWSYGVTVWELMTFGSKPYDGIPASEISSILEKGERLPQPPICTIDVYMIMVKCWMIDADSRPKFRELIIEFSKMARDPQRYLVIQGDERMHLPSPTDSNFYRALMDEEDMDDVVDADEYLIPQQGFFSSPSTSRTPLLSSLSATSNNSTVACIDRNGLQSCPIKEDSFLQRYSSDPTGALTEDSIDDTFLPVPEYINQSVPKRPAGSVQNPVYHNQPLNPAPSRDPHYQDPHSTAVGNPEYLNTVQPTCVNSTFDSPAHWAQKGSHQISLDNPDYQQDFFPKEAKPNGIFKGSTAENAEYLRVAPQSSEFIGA
# Sequence of Epidermal growth factor receptor (Homo sapiens), P00533 [T790M] (P00533 whole entry T790M): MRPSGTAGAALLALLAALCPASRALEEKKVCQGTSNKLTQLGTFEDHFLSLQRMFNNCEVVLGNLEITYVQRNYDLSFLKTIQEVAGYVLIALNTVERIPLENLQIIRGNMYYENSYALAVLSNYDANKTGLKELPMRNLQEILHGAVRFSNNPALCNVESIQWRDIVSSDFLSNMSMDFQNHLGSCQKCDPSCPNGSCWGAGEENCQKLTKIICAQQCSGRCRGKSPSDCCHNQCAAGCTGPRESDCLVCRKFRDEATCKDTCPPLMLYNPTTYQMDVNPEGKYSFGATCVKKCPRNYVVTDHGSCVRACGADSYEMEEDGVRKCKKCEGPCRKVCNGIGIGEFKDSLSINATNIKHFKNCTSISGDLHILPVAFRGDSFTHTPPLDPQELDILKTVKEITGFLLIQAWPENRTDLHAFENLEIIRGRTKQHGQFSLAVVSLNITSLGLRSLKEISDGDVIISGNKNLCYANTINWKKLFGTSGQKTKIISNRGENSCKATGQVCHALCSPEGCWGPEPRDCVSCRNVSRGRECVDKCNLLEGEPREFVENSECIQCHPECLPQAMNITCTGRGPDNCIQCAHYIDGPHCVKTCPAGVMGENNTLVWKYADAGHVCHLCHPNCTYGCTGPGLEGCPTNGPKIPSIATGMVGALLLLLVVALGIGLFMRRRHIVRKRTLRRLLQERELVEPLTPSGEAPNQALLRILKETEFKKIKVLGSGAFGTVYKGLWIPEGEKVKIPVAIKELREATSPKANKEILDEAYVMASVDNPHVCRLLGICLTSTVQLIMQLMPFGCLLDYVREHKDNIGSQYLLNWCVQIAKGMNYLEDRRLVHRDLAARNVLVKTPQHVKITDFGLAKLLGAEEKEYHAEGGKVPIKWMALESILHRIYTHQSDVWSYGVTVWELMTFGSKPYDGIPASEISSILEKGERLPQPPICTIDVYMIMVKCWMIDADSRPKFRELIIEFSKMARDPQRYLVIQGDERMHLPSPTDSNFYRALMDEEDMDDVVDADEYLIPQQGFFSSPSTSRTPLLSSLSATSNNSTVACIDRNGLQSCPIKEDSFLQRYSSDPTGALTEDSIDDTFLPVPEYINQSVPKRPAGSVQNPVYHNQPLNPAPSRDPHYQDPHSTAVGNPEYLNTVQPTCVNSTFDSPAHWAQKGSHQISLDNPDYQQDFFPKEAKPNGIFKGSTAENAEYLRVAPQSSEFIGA
# Sequence of Tyrosine-protein kinase CSK (Homo sapiens) (P41240 2-450 limits assumed): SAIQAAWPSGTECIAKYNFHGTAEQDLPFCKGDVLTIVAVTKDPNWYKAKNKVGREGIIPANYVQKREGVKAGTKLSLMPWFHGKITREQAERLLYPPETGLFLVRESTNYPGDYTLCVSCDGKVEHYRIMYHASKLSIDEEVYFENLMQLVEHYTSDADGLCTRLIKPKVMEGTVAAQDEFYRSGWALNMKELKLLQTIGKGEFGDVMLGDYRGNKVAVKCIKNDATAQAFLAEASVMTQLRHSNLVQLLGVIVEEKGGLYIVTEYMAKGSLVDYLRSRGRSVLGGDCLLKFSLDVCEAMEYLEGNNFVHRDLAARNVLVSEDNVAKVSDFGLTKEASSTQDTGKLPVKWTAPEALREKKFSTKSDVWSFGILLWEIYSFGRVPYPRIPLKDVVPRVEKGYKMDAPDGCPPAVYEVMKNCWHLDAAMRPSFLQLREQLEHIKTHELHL
Structure (SMILES),inhibition [1] [%],inhibition [2] [%],inhibition [3] [%],inhibition [4] [%],inhibition [5] [%],inhibition [6] [%],inhibition [7] [%],inhibition [8] [%],inhibition [9] [%],inhibition [10] [%],inhibition [11] [%],inhibition [12] [%],inhibition [13] [%],inhibition [14] [%],inhibition [15] [%],inhibition [16] [%],inhibition [17] [%],inhibition [18] [%],inhibition [19] [%],inhibition [20] [%]
CN(C)c1cc2c(Nc3ccc4nc(Cc5ccccc5)[nH]c4c3)ncnc2cn1,55.3,3.16,7.23,66.6,77.6,16.1,48.1,27.3,40.3,3.48,6.78,3.54,7,2.13,2.37,7.81,5.67,11.6,15.2,9.32
COc1ccc(-c2nn3ncccc3c2-c2ccnc(Nc3ccc(Cl)c(C(F)(F)F)c3)n2)cc1,5.3,0.69,3.24,0.68,3.67,1.63,14.3,2,5.96,0.44,3.31,0.9,4.78,0.97,0.97,3.2,3.4,6.57,10.2,3.9
Cc1cc(O)cc(C)c1/C=C/c1cncc(-c2nn[nH]n2)c1,43.4,1.73,6.08,-1.53,15.8,10.4,56.9,3.95,21.2,2.17,3.37,2.15,2.05,39.5,84.4,12.4,34.8,37.4,87.6,15.1
Cc1ccc(C(=O)NC2CCCCC2)cc1-c1ccc(C(=O)NCC2CC2)cc1,1.73,3.79,6.99,10.6,14.3,1.02,0.13,1.18,0.87,0.94,-2.05,-0.59,-0.67,2.02,1.67,5.5,5.14,8.35,3.57,6.79
Nc1nc(-c2ccc3c(c2)C(=Cc2cc(Br)c(O)c(Br)c2)C(=O)N3)cs1,-6.6,0.46,2.46,0.84,5.53,-3.68,8.58,0.03,1.67,-1.77,-1.57,-0.73,3.93,-4.92,-4.26,-6.05,-2.41,-6.57,-2.56,-3.26
O=C1NC(=O)C(c2ccccc2Cl)=C1Nc1cccc(O)c1,3.08,-0.34,-0.1,2.49,5.23,3.81,3.71,0.72,3.71,1.27,0.02,0.56,1.35,2.61,1.5,2.51,2.67,5.56,2.36,5.61
